# Records with an inconclusive call do not appear. Active and inactive are the calls of the source.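 The calls were made as follows, unless noted: active = percent response above a set limit, the screen-wide mean plus 3 SD (cut at about 130% in these data); inactive = the rest.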
# Tests used:
# [1] = yeast TOR pathway RPL19A-GFP modulators, primary screen, cell-based, S. cerevisiae, multiplex flow cytometry (AID 1862; in the data active = percent of DMSO control GFP below about 86%;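 also: lower values mimic rapamycin by blocking the RPL19A rise seen in DMSO cells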); settings: S. cerevisiae RPL19A-GFP strain, flow cytometry fluorescence, 3 h; at 10 µM; stronger effect = lower value
# [2] = modulators of MEP2-GFP levels in yeast, primary screen, S. cerevisiae, multiplex flow cytometry (AID 1867;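 active = GFP response, as percent of the DMSO control, above the screen-wide mean plus 3 SD, about 139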;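 also: median GFP channel fluorescence of barcode-gated MEP2-GFP cells measured by flow cytometry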); settings: S. cerevisiae MEP2-GFP strain, 3 h, at 10 µM, stronger effect = higher value, 100% means same as DMSO wells
# [3] = modulators of CIT2-GFP expression in yeast, primary screen, S. cerevisiae, GFP fusion, multiplex flow cytometry (AID 1870); settings: 3 h, at 10 µM, stronger effect = higher value;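 also: barcoded CIT2-GFP strain pooled with four other GFP strains with rapamycin as positive control; median GFP fluorescence per well over plate mean of DMSO wells so 100% = DMSO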
# [4] = modulators of LAP4-GFP expression in yeast, primary screen, S. cerevisiae, multiplex flow cytometry (AID 1873;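 active = GFP signal, as percent of the solvent control, above the screen mean plus 3 SD, about 149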); settings: 3 h, at 10 µM, stronger effect = higher value
# [5] = modulators of AGP1-GFP expression in yeast TOR pathway, primary screen, cell-based, multiplex flow cytometry, S. cerevisiae (AID 1887;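 active = GFP signal above the screen-wide mean plus 3 SD, that is over about 124.5% of the solvent control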;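 also: AGP1-GFP fusion strain of S. cerevisiae within a five-strain barcoded multiplex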); settings: 3 h, at 10 µM, stronger effect = higher value
# [6] = inhibitors of CD8+ T cell-vesicle binding, pilot screen, LFA-1/ICAM-1 modulator project, MLPCN validation set, flow cytometry (AID 2523;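 active = response below a set limit, under 55% cells CD8-positive and vesicle-bound, and CD8 cells' 90th-percentile brightness under 279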;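 as to vesicle binding response: mean PE anti-B7-1 fluorescence of CD8+ cells relative to row control; 100% = QL9-loaded vesicles with DMSO vehicle in the same plate row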); settings: 2C mouse CD8+ T cells, at 7 µM, stronger effect = lower value; double positive events: measured here: CD8+/vesicle+ event percentage
# [7] = target: Integrin beta-1 (Homo sapiens) + Integrin alpha-4 (Homo sapiens) (UniProt P13612+P05556); experiment: inhibition of HUTS-21 binding to VLA-4, pilot screen, VLA-4 allosteric modulator project, U937 cells, HUTS-21 mAb, flow cytometry, validation set (AID 2674;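 active = inhibition above 50%, about 3 SD of the validation set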;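 also: antibody binding induced by the VLA-4 ligand LDV present at three times its Kd; 0% = LDV ligand with antibody and no compound and 100% = antibody without LDV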); settings: HUTS-21 LIBS mAb binding, at 6.7 µM, stronger effect = higher value, binding induced by LDV ligand
# [8] = superoxide lowering in aged yeast cells, pilot screen, validation compound set (AID 2706;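 active = superoxide response below 65% of plate, a cut near 3 SD across the whole screen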;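 also: yeast exposed to compound for one week at 30 degrees C before staining; 100% = mean of all compound wells on the same plate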); settings: S. cerevisiae aging, superoxide DHE fluorescence; at 10 µM; stronger effect = lower value
# [9] = target: Beta-adrenergic receptor kinase 1 (Homo sapiens) (UniProt P25098); experiment: GRK2 binders displacing RNA aptamer, biochemical, validation, human GRK2, bead flow cytometry (AID 488806;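 active = aptamer binding inhibition above 30%, about 3 SD of noise from non-fluorescent compounds; inactive = inhibition at or below 30%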); settings: bead-bound GRK2, FAM-aptamer displacement, at 10 µM, stronger effect = higher value
# [10] = target: Beta-2 adrenergic receptor (Homo sapiens) (UniProt P07550); experiment: beta2AR agonists driving receptor internalization, pilot screen, cell-based, FAP fluorogen, flow cytometry, validation set (AID 504459;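 active = percent response above 42, roughly 3 SD of non-fluorescent test compounds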;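 also: agonist-driven loss of surface beta2AR via internalization measured by FAP dye flow cytometry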); settings: Am2.2-beta2AR cells, FAP surface receptor flow cytometry; at 10 µM; stronger effect = higher value
# [11] = target: AP-2 complex subunit beta (Homo sapiens) (UniProt P63010); experiment: inhibitors of arrestin peptide binding to AP2, pilot screen, biochemical, validation set, GST-AP2 beads, flow cytometry (AID 504541;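 active = inhibition above 54%, about 3 SD of non-fluorescent compounds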;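 also: AP2 carries R879A mutation and is captured from E. coli lysate; bead-bound FITC arrestin peptide fluorescence measuring arrestin peptide binding to AP2; 0% = DMSO wells and 100% = excess unlabeled arrestin peptide control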); settings: FITC arrestin peptide, at 10 µM, stronger effect = higher value, AP2 beta2 appendage fragment, R879A mutant
# [12] = yeast V-ATPase proton transport modulators, S. cerevisiae, pHLuorin, HTS validation (AID 504600; in the data active = response above about 15%;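 also: plate controls were DMSO for no effect and reference compound for full effect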); settings: S. cerevisiae pHLuorin cytosolic pH, at 10 µM, stronger effect = higher value
# [13] = system: anti-desmoglein-3 scFv antibody binding to human DSG3; experiment: inhibitors of anti-DSG3 scFv binding to DSG3, pilot screen, biochemical, validation compound set, bead-based, flow cytometry (AID 588368;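 active = binding below the plate cutoff, the plate median minus 3 SD, with a reading above zero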;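 also: signal is the median channel fluorescence of bead-bound GFP antibody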); settings: Protein G beads, DSG3-Fc, scFv-GFP binding, at 10 µM, stronger effect = lower value
# [14] = inhibitors of fungal efflux pumps CDR1, CDR2, MDR1, pilot screen, validation compound set, multiplex, phenotypic (AID 588506;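 active = efflux inhibition above 0.42, the validation set average plus 4 SD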;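 also: Nile Red retained in cells so higher fluorescence means more efflux inhibition; 0 = negative control wells and 1 = enniatin B 25 µM full block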); settings: S. cerevisiae pump-expressing triplex, Nile Red efflux flow cytometry; at 10 µM; stronger effect = higher value; the pumps come from Candida albicans
# [15] = target: ATP-binding cassette sub-family B member 6 (Homo sapiens) (UniProt Q9NP58); experiment: ABCB6 transporter inhibitors, pilot screen, K562-ABCB6 cells, flow cytometry, validation set (AID 588550;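 active = inhibition above the screen-wide mean plus 3 SD, about 51%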;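 also: 0% = DMSO wells and 100% = benzethonium chloride 70 µM positive control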); settings: K562-ABCB6 porphyrin accumulation, 1 h, at 10 µM, stronger effect = higher value
# [16] = promoters of myeloid differentiation in arrested cells, primary screen, cell-based, GFP/MAC1 double positive, flow cytometry, validation set (AID 588685;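 active = differentiation response of at least 50%, scaled between solvent and reference control, from cells with both markers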;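 also: compound exposure lasts four days before antibody staining and flow analysis; 0% = DMSO wells and 100% = 5 µM fulvestrant positive control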); settings: ER-HoxA9 marrow cells, stronger effect = higher value, normalized: vehicle 0, fulvestrant 100
# Sequence of ATP-binding cassette sub-family B member 6 (Homo sapiens) (Q9NP58 whole entry, looked up): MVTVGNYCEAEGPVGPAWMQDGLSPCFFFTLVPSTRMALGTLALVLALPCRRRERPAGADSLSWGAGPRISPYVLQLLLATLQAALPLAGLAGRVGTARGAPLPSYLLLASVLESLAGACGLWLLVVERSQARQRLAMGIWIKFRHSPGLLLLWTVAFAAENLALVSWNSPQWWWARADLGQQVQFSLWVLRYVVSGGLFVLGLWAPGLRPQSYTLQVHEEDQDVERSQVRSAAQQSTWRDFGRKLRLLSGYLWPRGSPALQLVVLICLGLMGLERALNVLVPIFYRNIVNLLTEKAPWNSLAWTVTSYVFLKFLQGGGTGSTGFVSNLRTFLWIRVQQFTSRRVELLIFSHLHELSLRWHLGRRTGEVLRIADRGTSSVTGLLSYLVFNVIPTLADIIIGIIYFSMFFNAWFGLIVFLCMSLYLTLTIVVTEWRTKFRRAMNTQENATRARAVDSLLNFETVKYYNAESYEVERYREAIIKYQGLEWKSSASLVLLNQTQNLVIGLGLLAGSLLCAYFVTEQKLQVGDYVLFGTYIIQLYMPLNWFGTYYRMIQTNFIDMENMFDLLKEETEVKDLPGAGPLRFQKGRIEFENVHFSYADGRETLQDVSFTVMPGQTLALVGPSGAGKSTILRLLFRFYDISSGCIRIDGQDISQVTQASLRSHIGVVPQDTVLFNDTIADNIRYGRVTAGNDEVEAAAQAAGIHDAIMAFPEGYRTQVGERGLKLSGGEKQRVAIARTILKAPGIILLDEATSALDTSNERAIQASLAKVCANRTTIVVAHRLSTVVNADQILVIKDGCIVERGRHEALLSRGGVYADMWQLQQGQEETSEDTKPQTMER
# Sequence of Beta-2 adrenergic receptor (Homo sapiens) (P07550 whole entry, looked up): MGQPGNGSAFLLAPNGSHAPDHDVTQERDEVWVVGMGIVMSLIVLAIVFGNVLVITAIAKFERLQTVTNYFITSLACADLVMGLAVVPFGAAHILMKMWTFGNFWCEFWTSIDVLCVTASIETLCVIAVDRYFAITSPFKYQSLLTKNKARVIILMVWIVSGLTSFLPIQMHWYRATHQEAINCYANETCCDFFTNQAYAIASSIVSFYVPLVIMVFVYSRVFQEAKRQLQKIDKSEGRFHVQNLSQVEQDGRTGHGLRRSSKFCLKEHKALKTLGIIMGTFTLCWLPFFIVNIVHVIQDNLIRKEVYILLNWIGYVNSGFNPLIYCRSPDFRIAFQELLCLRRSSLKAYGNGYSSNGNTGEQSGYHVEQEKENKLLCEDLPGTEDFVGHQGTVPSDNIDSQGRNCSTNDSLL
# Sequence of AP-2 complex subunit beta (Homo sapiens) (P63010 whole entry, looked up, the tested form may be a part, one chain of several): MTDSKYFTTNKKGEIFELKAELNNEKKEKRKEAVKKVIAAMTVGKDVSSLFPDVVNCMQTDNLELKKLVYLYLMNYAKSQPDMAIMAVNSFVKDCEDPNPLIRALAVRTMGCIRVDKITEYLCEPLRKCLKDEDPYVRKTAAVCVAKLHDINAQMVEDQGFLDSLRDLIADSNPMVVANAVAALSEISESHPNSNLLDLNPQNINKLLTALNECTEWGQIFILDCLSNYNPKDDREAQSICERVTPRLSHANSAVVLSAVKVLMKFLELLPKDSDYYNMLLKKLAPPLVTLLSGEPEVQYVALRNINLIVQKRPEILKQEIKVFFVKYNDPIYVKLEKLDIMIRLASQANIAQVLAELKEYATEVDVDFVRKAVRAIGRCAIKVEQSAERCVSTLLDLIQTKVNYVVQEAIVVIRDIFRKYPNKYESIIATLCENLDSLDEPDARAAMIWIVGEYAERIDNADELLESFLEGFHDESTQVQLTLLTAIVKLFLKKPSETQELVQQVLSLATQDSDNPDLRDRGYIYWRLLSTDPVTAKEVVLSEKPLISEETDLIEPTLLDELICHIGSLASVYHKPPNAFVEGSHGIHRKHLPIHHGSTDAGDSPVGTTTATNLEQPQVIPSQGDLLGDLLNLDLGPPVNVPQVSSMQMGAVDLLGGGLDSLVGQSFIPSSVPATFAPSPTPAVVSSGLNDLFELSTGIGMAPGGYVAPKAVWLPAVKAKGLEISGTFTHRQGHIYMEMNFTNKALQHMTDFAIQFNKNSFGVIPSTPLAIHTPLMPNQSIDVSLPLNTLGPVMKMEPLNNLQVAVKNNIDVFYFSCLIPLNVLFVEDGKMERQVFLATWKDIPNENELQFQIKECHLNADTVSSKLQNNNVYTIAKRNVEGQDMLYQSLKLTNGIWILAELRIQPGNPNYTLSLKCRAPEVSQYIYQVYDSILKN
# Sequence of Beta-adrenergic receptor kinase 1 (Homo sapiens) (P25098 whole entry, looked up): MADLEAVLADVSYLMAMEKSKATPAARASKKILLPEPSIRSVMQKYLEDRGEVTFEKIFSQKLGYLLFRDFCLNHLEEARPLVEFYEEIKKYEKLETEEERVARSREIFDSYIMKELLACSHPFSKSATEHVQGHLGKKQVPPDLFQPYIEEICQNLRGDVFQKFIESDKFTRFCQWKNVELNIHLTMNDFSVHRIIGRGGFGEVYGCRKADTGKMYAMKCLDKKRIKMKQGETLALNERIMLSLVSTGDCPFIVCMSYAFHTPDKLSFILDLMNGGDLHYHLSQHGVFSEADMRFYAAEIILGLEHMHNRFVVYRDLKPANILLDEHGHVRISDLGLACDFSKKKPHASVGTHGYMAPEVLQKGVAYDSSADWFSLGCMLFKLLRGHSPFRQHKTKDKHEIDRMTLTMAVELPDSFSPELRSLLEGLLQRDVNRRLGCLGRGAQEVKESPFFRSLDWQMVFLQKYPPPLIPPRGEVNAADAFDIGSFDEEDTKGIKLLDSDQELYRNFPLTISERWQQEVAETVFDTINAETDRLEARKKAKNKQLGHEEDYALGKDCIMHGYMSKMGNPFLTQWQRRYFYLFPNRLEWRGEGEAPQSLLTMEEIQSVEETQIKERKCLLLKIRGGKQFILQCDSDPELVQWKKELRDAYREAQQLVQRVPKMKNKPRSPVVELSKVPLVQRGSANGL
# Sequence of Integrin beta-1 (Homo sapiens) + Integrin alpha-4 (Homo sapiens) (P05556 whole entry, looked up): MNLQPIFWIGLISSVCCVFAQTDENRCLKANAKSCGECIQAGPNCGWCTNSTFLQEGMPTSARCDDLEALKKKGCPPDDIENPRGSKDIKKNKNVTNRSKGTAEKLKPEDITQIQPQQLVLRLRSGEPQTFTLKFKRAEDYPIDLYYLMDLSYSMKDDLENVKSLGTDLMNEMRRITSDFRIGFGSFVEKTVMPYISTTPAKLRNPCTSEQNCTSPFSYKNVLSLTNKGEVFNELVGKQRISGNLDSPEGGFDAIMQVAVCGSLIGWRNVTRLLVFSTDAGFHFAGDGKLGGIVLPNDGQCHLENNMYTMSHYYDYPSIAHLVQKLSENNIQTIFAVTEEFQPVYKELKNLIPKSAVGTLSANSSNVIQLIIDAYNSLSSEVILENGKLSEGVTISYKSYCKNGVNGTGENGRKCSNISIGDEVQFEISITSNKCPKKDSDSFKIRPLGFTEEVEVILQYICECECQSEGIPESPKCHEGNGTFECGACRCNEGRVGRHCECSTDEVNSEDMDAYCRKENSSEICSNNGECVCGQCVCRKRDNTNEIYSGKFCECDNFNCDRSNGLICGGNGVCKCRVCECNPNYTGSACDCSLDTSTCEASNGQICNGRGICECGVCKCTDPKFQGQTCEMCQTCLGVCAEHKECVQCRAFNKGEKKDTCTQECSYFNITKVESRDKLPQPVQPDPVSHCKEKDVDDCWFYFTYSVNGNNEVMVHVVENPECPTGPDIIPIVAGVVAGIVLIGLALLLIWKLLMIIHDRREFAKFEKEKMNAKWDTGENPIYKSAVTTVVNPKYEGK
# Sequence of Integrin beta-1 (Homo sapiens) + Integrin alpha-4 (Homo sapiens) (P13612 whole entry, looked up): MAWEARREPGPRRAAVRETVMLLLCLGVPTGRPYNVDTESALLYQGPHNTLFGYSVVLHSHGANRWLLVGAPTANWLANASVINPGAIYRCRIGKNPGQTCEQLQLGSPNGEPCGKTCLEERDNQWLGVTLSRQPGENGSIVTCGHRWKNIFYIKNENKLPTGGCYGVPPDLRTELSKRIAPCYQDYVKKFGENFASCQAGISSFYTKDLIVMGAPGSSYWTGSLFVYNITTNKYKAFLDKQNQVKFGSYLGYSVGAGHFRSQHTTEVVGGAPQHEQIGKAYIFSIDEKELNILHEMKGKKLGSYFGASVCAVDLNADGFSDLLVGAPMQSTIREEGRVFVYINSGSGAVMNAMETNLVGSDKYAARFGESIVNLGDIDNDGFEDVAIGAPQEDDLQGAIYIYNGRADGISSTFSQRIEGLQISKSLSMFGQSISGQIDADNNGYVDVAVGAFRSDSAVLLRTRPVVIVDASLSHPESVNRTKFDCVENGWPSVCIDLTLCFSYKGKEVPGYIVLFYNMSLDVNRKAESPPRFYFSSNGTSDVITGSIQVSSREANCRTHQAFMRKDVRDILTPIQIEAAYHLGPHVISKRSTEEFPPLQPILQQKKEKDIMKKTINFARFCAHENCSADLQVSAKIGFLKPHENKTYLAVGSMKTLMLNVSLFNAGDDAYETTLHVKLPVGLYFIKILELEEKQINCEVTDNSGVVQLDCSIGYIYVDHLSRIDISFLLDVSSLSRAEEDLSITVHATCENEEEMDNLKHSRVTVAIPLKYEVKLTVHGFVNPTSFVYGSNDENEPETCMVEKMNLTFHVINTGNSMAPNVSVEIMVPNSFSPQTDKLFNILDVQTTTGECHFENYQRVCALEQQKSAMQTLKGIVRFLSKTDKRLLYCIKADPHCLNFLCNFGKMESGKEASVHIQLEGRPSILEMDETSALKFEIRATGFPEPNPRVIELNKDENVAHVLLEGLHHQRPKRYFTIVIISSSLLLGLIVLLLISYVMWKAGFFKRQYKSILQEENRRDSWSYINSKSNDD
SMILES,percent of DMSO control GFP [1],GFP response vs DMSO [2],percent response of DMSO control [3],GFP response vs DMSO [4],"GFP response, % of DMSO [5]",double positive events [6] [%],vesicle binding response [6],inhibition [7],superoxide response (% of plate) [8],aptamer binding inhibition [9],response [10],inhibition [11],response [12],binding (% of control) [13],efflux inhibition (fraction of control) [14],inhibition [15],differentiation response [16]
CC(C)CC(NC(=O)c1cccc(Cl)c1)C(=O)O (stereo not given),94.6% (inactive),102% (inactive),94.8% (inactive),129% (inactive),101% (inactive),60.5,207% (inactive),-7.25% (inactive),113% (inactive),0% (inactive),-14.8% (inactive),14.1% (inactive),1.45% (inactive),98% (inactive),-0.13 (inactive),2% (inactive),-5.6% (inactive)
CN(CCO)CC(O)Cn1cnc2c1c(=O)n(C)c(=O)n2C (stereo not given) (tested in a mixture with another compound),101% (inactive),109% (inactive),100% (inactive),106% (inactive),112% (inactive),62.5,211% (inactive),14.2% (inactive),93.2% (inactive),-1% (inactive),-18.1% (inactive),-3.41% (inactive),-1.98% (inactive),103% (inactive),-0.09 (inactive),7% (inactive),-3.02% (inactive)
COc1ccc2[nH]cc(C3N4CC5(C)CN3CC(C)(C4)C5=O)c2c1 (stereo not given),103% (inactive),103% (inactive),107% (inactive),103% (inactive),107% (inactive),59.2,138% (inactive),9.63% (inactive),105% (inactive),-2% (inactive),-5.37% (inactive),10.8% (inactive),1.5% (inactive),101% (inactive),-0.08 (inactive),2% (inactive),-11.9% (inactive)
CC(C)C[C@H]1C(=O)N2CCC[C@H]2[C@]2(O)O[C@](NC(=O)[C@@H]3C=C4c5cccc6[nH]c(Br)c(c56)CC4N(C)C3)(C(C)C)C(=O)N12 (stereo not given in full),106% (inactive),105% (inactive),99.7% (inactive),102% (inactive),104% (inactive),49.2,107% (inactive),-7.79% (inactive),97.8% (inactive),0% (inactive),-5.85% (inactive),-3.14% (inactive),3.49% (inactive),99.8% (inactive),0.58 (active),-91% (inactive),1.28% (inactive)
NC(N)=NC(N)=NCCc1ccccc1,101% (inactive),112% (inactive),100% (inactive),94% (inactive),100% (inactive),59.4,210% (inactive),3.7% (inactive),105% (inactive),0% (inactive),-4.33% (inactive),7.19% (inactive),-3.91% (inactive),88.8% (inactive),0.24 (inactive),-4% (inactive),-8.55% (inactive)
Cc1cc(Cl)cc2c1NC(=O)[C@]21[C@@H]2C(=O)N(Cc3ccccc3)C(=O)[C@@H]2[C@@H]2CCCN21,96.2% (inactive),95.7% (inactive),90.5% (inactive),102% (inactive),99.6% (inactive),63.7,154% (inactive),-232% (inactive),95.7% (inactive),6% (inactive),-4.55% (inactive),-2.45% (inactive),3.96% (inactive),104% (inactive),0.08 (inactive),-22% (inactive),-14.8% (inactive)
CCOC(=O)Cn1c(C)cc(=O)c2ccccc21,97.6% (inactive),114% (inactive),91% (inactive),117% (inactive),103% (inactive),59.9,226% (inactive),10.5% (inactive),103% (inactive),0% (inactive),8.73% (inactive),56.3% (active),-4.51% (inactive),92.6% (inactive),0.3 (inactive),0% (inactive),114% (active)
COc1ccc(-c2nnc(-c3cc4c(ccc5ccccc54)oc3=O)o2)cc1,101% (inactive),93% (inactive),96.7% (inactive),89.7% (inactive),98% (inactive),61,244% (inactive),-20.9% (inactive),75.6% (inactive),-1% (inactive),50.8% (active),6.88% (inactive),1% (inactive),97.2% (inactive),0.08 (inactive),0% (inactive),-0.8% (inactive)
COC1CCN(C(=O)c2ccc(OC3CCN(Cc4ccccn4)CC3)cc2)CC1,104% (inactive),109% (inactive),104% (inactive),114% (inactive),110% (inactive),65,133% (inactive),9.13% (inactive),89.2% (inactive),-2% (inactive),-2.71% (inactive),26.3% (inactive),-3.44% (inactive),103% (inactive),-0.17 (inactive),8% (inactive),-2.4% (inactive)
CCCn1c(=O)c2[nH]c(C3CCCC3)nc2n(CCC)c1=O,92.6% (inactive),137% (inactive),102% (inactive),82.5% (inactive),88.7% (inactive),62.8,193% (inactive),0.64% (inactive),93.3% (inactive),4% (inactive),-5.24% (inactive),-0.16% (inactive),-6.35% (inactive),102% (inactive),-0.13 (inactive),7% (inactive),2.46% (inactive)
